Assay results as given in PubChem BioAssay (NCI).
About 83,000 compounds went through this panel and 20% of them were active in at least one assay; those are over-represented in the sample as a whole.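 96-well plates, one dose, 48 hours. Percent growth reported; active if below 10.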 Unmarked numbers belong to inactive results. Activity calls are given as the source filed them.

These molecules were tested on MDA-MB-468 breast (assay: NCI-60 one-dose screen, 48 h (100 = growth as untreated, 0 = no growth, -100 = all killed)). Conditions: 10 µM unless noted.

Row | SMILES | growth
1 | Cc1cc2nc3c4cc([N+](=O)[O-])cc([N+](=O)[O-])c4n(CCN(C)C)c3nc2cc1C | 104%
2 | N#CC1=C(N)Oc2ccc3ccccc3c2C1c1ccccc1Cl (stereo not given) | 31.1%
3 | COc1ccc(C(=O)Cn2c(C(=O)c3ccc(Cl)cc3)nc3ccccc32)cc1 | 63.9%
4 | CCOC(=O)c1c(C)[nH]c(C)c1C=O | 99.1%
5 | NC1=NC(SCc2ccccc2CCl)c2ncn(Cc3ccccc3CCl)c2N1 (stereo not given) | -33.2% (active)
6 | CCN(CC)CCCOCCCNc1cc(OC)cc2cccnc12 | -6.79% (active)
7 | COc1cccc(-c2nc3sccn3c2-c2ccnc(NCCCNS(=O)(=O)c3c(Cl)cccc3Cl)c2)c1 | 49.3%
8 | Cn1c(N)c(N=Cc2ccccc2)c(=O)n(C)c1=O | 117%
9 | O=C1/C(=C/c2ccc([N+](=O)[O-])cc2)SC(=Nc2ccccc2)N1Nc1ccccc1 | 87.8%
10 | NC1[C@H](c2c[nH]c3ccccc23)c2c([nH]c3ccccc23)[C@H]1c1c[nH]c2ccccc12 (stereo not given in full) | 106%
11 | C=C1c2c(C)nn(-c3ccc(O)cc3)c2N(C)C23C[C@@H]1C1(C)c4c(C)nn(-c5ccc(O)cc5)c4N(C)C(C)(C[C@H]12)C3 (stereo not given in full) | -5.71% (active)
12 | CSc1ccc2c(c1)N(CCC1CCCCN1C)c1ccccc1S2 (stereo not given) | -10.2% (active)
13 | O=C1COc2ccccc2C(=O)N1CCCCN1CCCCC1 | 76.3%
14 | O=C(CCc1nc(-c2cccc(Cl)c2)no1)Nc1ccccn1 | 83.1%
15 | Cc1c(C)c2c(c(C)c1OCC(=O)O)CC[C@@](C)(CCC[C@@H](C)CCC[C@@H](C)CCCC(C)C)O2 | 0.25% [50 µM] (active)
16 | CCOC(=O)c1c(C)oc2ncnc(Nc3ccc(C(=O)NCCc4ccccc4)cc3)c12 | 90.7%
17 | CCCCCCCCCCCCOB(OCCCCCCCCCCCC)OCCCCCCCCCCCC | 99.2%
18 | CCCCCCCCCCCCC1CCCC(C)C1 (stereo not given) | 111%
19 | COC(=O)c1nc(-c2ccccc2)oc1S(=O)(=O)NCC(c1ccc(Cl)cc1)N1CCCCC1 (stereo not given) | 37%
20 | N#Cc1ccccc1Cn1c2nc(=N)c3ccccc3c-2nc2ccccc21 | 24.3%
21 | O=S(=O)(NCCNc1nccc(-c2c(-c3ccc(F)c(O)c3)nc3occn23)n1)c1ccccc1 | 59.6%
22 | Cc1cc(-c2ccc(N=Nc3c(S(=O)(=O)O)cc4cc(S(=O)(=O)O)cc(N)c4c3O)c(C)c2)ccc1N=Nc1cc(S(=O)(=O)O)c2ccccc2c1O | 105%
23 | Cc1ccc(F)c(NC(=O)Nc2ccc(-c3cccc4[nH]nc(N)c34)cc2)c1 | 15.7%
24 | C=C1CC[C@@H]2[C@](C)(COC(C)=O)[C@H](OC(C)=O)CC[C@@]2(C)[C@@H]1CC(Nc1ccc(S(=O)(=O)Nc2nccs2)cc1)C1=CCOC1=O (stereo not given in full) | -59.9% (active)
25 | COc1ccc(/C(=C2/O[C@@H]([C@H]3COC(C)(C)O3)[C@H]3OC(C)(C)O[C@@H]23)c2cc(OC)c(OC)c(OC)c2)cc1O | 113%
